Results filed as inconclusive are left out. Values without a mark were called inactive. The source made the active and inactive calls. Unless noted, calls come from the whole dose curve; as a rule, active = well fitted curve in the direction sought with a large enough effect in the repeat runs; inconclusive = weak or mixed curves; inactive = no such curve, though single readings can be large; an effect the other way counts as inactive or inconclusive.

Consider 8 compounds from PubChem BioAssay (Tox21).

A short description of assay [1]: qHTS assay to identify small molecule agonists of the vitamin D receptor (VDR) signaling pathway - cell viability counter screen (AID 743224). Note: nearly all actives have a fitted effect of over 50% in size. An outline of the steps: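 Plated VDR-bla cells (4 h, 37C) received compound, incubated 16 h, then LiveBLAzer substrate 2 h RT; CellTiter-Glo added afterwards, luminescence read at 30 min.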
For orientation: Quantitative high-throughput screening tests each substance at several concentrations.

The nature of assay [2]: qHTS assay to identify small molecule antagonists of the vitamin D receptor (VDR) signaling pathway - cell viability counter screen (AID 743225). Note: nearly all actives have a fitted effect of over 50% in size. An outline of the steps:
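Viability counter screen run in the same wells as the beta-lactamase reporter assay: HEK 293T VDR-UAS-bla cells, 16 h compound exposure at 37C with 3 nM (final) 1-alpha,25-dihydroxyvitamin D3. CellTiter-Glo luminescence, 30 min, room temperature.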

Assay [3] can be described thus: qHTS assay to identify small molecule agonists of the NFkB signaling pathway (AID 1159509; active = well fitted curve in the direction sought with a large enough effect in the signal ratio in the repeat runs, not every such curve was filed as active; the % refers to the signal ratio). In outline: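 After overnight attachment, reporter cells received test compounds, DMSO or positive controls and were incubated 5 hr at 37 C. FRET substrate was then added for 1.5 hr at room temperature before dual-emission fluorescence reading.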
Assay [4] is described as follows: qHTS assay to identify small molecule agonists of the endoplasmic reticulum stress response signaling pathway (AID 1159516; active = well fitted activation curve with a large enough effect in the signal ratio in the repeat runs, not every such curve was filed as active; the % refers to the signal ratio). In outline:
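An ESRE-bla HeLa cell assay: compounds were pin-transferred from DMSO onto overnight-plated cells and left 5 hr at 37 C. Substrate was then loaded for 2 hr at room temperature before reading fluorescence at 460 nm and 530 nm.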

Assay [5] is described as follows: qHTS assay to identify small molecule agonists of the endoplasmic reticulum stress response signaling pathway - cell viability counter screen (AID 1159517; calls by dose curve;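 note: HeLa cells carrying an ER stress response element beta-lactamase reporter; nearly all actives have a fitted effect of over 50% in size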). An outline of the steps:
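Luminescence readout: CellTiter-Glo, 30 min RT, same wells as the ESRE-bla reporter read. HeLa ESRE-bla, 1,500 cells/well, o/n 37 C; cpd 5 hr 37 C/5% CO2.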

Assay [6] in a line: qHTS assay to identify small molecule antagonists of the retinoid-related orphan receptor gamma (ROR-gamma) signaling pathway - cell viability counter screen (AID 1159520). Note: nearly all actives have a fitted effect of over 50% in size. In outline: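 Tet-on ROR gamma CHO cells (1,000/well) were plated 4 hr, given compounds in DMSO for 2 hr at 37 C, then induced with 1 uM final doxycycline for 16 hr. Viability was read as ATP by CellTiter-Glo luminescence after 30 min.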

The target of assay [7] is Nuclear receptor ROR-gamma (Homo sapiens) (UniProt P51449). In words: qHTS assay to identify small molecule antagonists of the retinoid-related orphan receptor gamma (ROR-gamma) signaling pathway (AID 1159521). An outline of the steps:
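Luminescence readout (ONE-Glo, 30 min RT) after 16 h doxycycline induction; loss of signal scored as antagonism. CHO cells with TET-inducible RORγ and RORE-LUC reporter; compounds added 2 h before 1 uM final doxycycline.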

A short description of assay [8]: qHTS assay to identify small molecule agonists of the AP-1 signaling pathway - cell viability counter screen (AID 1159525; calls by dose curve; note: nearly all actives have a fitted effect of over 55% in size). In outline:
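ME-180 AP-1-bla, 2500 cells/well, Opti-MEM + 0.5% dialyzed FBS; overnight 37 °C; cpd 15-pt titration, 5 h 37 °C; CellTiter-Glo 30 min RT; luminescence read; normalised to TOAB and DMSO controls.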

Assay [9] in a line: qHTS assay to identify small molecule agonists of the AP-1 signaling pathway (AID 1159526; calls by dose curve).
The target in assay [10] is Retinoic acid receptor RXR-alpha (Homo sapiens) (UniProt P19793). In words: qHTS assay to identify small molecule agonists of the RXR signaling pathway (AID 1159527; calls by dose curve; note: nearly all actives have a fitted effect of over 35% in size). An outline of the steps: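 Agonist mode; 9-cis retinoic acid positive control. HEK 293T UAS-bla reporter cells, 2% charcoal-stripped FBS, 16 hr compound exposure at 37 C/5% CO2. LiveBLAzer B/G FRET substrate 2 hr RT; ex 405, em 460/530 nm.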
Chain of Retinoic acid receptor RXR-alpha (Homo sapiens) (P19793 whole entry, looked up): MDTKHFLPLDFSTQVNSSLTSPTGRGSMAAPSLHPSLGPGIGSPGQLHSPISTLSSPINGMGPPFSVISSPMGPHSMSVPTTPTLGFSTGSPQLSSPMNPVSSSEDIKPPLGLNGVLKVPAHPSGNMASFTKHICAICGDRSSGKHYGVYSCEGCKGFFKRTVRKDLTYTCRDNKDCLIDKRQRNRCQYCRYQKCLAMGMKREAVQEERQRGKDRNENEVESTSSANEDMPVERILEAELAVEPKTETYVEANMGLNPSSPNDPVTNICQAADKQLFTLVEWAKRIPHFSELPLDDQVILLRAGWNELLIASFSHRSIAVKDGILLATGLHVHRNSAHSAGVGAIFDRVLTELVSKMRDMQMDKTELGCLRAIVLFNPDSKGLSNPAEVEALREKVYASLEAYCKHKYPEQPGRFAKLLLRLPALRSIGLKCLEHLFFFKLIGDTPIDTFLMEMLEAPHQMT

A short description of assay [11]: qHTS assay to identify small molecule agonists of the RXR signaling pathway - cell viability counter screen (AID 1159529). Note: nearly all actives have a fitted effect of over 50% in size. An outline of the steps: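 Luminescence from CellTiter-Glo (30 min, RT) measured viability in the same wells as the beta-lactamase reporter readout. Cells: GeneBLAzer RXR-alpha HEK 293T, 2% charcoal-stripped FBS. Compound exposure 16 hr, 37 C.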

Assay [12] in a line: qHTS assay to identify small molecule antagonists of the retinoid acid receptor (RAR) signaling pathway - cell viability counter screen (AID 1159551). Note: nearly all actives have a fitted effect of over 35% in size. An outline of the steps:
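Retinol-stimulated (1 uM final) C3RL4 cells, compound 6 h, 37 C; readout CellTiter-Glo luminescence (ATP) after 30 min RT incubation.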

The nature of assay [13]: qHTS assay to identify small molecule antagonists of the retinoic acid receptor (RAR) signaling pathway (AID 1159552; note: nearly all actives have a fitted effect of over 50% in size). In outline:
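Luminescence from a RARE luciferase reporter in C3RL4 cells served as read-out. Cells received compounds together with 1 uM final retinol and incubated 6 hr at 37 C before detection reagent was added for 30 min at room temperature.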

A short description of assay [14]: qHTS assay to identify small molecule agonists of the retinoic acid receptor (RAR) signaling pathway (AID 1159553). Note: potency is the fitted concentration of half-maximal effect. As to conditions: C3RL4 RARE luciferase reporter, agonist, 6 h; activation: at 73.3 µM (top of the series). An outline of the steps: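 Reporter readout comes from luciferase under RARE control in C3RL4 cells; compound exposure lasts 6 hr at 37 C in 5% CO2, and luminescence is recorded following a 30 min room-temperature incubation with reagent.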

Assay [15] in a line: qHTS assay to identify small molecule antagonists of the estrogen related receptor (ERR) signaling pathway from Tox21 library - cell viability counter screen (AID 1224834). Note: nearly all actives have a fitted effect of over 30% in size. An outline of the steps:
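After 17.5 h of compound exposure at 37 C, ERR cells are incubated with CellTiter-Fluor for 30 min and fluorescence intensity serves as the viability measure.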

Assay [16] has as its target Luciferin 4-monooxygenase (Photinus pyralis) (UniProt P08659). In words: qHTS assay to identify small molecule inhibitors of firefly luciferase (AID 1224835). Note: nearly all actives have a fitted effect of over 25% in size. Note: potency is the fitted concentration of half-maximal effect. In outline:
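Quantitative HTS format; KM concentrations of both substrates. Purified P. pyralis FLuc activity quantified from luminescence images.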

Assay [17] in a line: qHTS assay to identify small molecule agonists of the constitutive androstane receptor (CAR) signaling pathway - cell viability counter screen (AID 1224836). Note: nearly all actives have a fitted effect of over 45% in size. An outline of the steps:
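Viability read-out: CellTiter-Fluor fluorescence after 23 h compound exposure at 37 C/5% CO2 in double-stable HepG2-CYP2B6-hCAR cells, with PK11195 present at 0.75 uM final; compounds tested in 15-point titration.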

Assay [18] is described as follows: qHTS assay to identify small molecule antagonists of the constitutive androstane receptor (CAR) signaling pathway - cell viability counter screen (AID 1224837). Note: nearly all actives have a fitted effect of over 45% in size. An outline of the steps:
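Counter screen run in HepG2-CYP2B6-hCAR cells: 4 hr settle, compound titration (15 concentrations) with 50 nM CITCO, 23 hr at 37 C/5% CO2, CellTiter-Fluor fluorescence.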

The target in assay [19] is Nuclear receptor subfamily 1 group I member 3 (Homo sapiens) (UniProt Q14994). In words: qHTS assay to identify small molecule antagonists of the constitutive androstane receptor (CAR) signaling pathway (AID 1224838).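 Note: HepG2 cells stably expressing hCAR with CYP2B6 luciferase reporter stimulated by CITCO; nearly all actives have a fitted effect of over 40% in size.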 In outline:
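Cell line: HepG2 double-stable for hCAR and CYP2B6-2.2kb reporter. Agonist: CITCO, 50 nM final. Compounds: 15 concentrations, 24 h, 37 C. Detection: ONE-Glo luminescence.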

The nature of assay [20]: qHTS assay to identify small molecule agonists of the NFkB signaling pathway - cell viability counter screen (AID 1159515; calls by dose curve; note: nearly all actives have a fitted effect of over 55% in size). In outline: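 Using the same wells as the NFkB reporter read, ME-180 NFkB-bla cells given compounds for 5 hr were assessed for viability via CellTiter-Glo, with luminescence taken after a 30 min room-temperature incubation.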

Chain of Nuclear receptor subfamily 1 group I member 3 (Homo sapiens) (Q14994 whole entry, looked up): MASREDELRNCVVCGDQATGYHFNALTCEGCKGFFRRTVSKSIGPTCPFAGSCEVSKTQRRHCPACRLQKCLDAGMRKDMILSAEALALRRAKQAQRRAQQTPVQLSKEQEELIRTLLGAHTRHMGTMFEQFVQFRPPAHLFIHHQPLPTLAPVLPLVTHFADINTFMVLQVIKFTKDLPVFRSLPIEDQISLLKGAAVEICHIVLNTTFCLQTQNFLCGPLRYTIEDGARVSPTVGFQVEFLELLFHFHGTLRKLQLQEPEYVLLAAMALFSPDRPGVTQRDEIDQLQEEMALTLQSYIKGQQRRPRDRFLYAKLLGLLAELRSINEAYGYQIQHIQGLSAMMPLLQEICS
Chain of Luciferin 4-monooxygenase (Photinus pyralis) (P08659 whole entry, looked up): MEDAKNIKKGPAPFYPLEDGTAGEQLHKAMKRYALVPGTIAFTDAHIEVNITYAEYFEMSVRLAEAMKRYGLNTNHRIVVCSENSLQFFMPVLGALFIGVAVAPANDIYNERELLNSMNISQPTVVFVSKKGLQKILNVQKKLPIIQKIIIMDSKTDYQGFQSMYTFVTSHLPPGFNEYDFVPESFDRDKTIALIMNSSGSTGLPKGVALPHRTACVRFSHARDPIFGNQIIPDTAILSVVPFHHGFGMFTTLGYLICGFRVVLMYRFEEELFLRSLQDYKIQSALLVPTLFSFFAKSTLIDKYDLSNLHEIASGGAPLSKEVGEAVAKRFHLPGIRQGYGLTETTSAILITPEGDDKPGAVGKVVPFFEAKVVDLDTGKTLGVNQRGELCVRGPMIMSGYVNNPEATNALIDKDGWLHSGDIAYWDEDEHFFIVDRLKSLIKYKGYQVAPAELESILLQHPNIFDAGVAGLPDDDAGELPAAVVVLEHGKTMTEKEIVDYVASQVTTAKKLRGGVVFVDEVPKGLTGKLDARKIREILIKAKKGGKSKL

Take `CCCCOC(=O)[C@@H](C)Oc1ccc(Oc2ccc(C(F)(F)F)cn2)cc1`: the outcome in assay [1], in assay [2], in [3], in assay [4], in [5] and in assay [6] was inactive. Besides, the outcome in assay [7], in assay [8], in assay [9], in assay [11], in assay [12] and in assay [17] was inactive. The Potency result in assay [10], in assay [13], in assay [14], in assay [15], in assay [16] and in assay [18] was “inactive” in each case. In assay [19], the Potency entry is “inactive”.
In the case of `CCCOC(=O)CCCCC(=O)OCCC`, the call in assay [1], in assay [2], in assay [3], in [20], in assay [4] and in assay [6] was inactive. For the same compound, the result in [7], in assay [9], in assay [11], in [12] and in assay [17] was inactive. Besides, the Potency entry in [10], in assay [13], in [15], in assay [16] and in assay [18] was “inactive” throughout.
As for `NS(=O)(=O)c1ccc(Cl)c(S(N)(=O)=O)c1`, the compound was classed as inactive in assay [1], in assay [2], in [3], in assay [20], in [5] and in assay [6]. For the same compound, the result in assay [7], in assay [8], in assay [9], in [11], in [12] and in assay [17] was inactive. The Potency result in assay [10], in assay [13], in [14], in assay [15] and in [16] was “inactive” throughout.
Consider `NC(=O)C1(N2CCCCC2)CCN(CCCC(=O)c2ccc(F)cc2)CC1`, for which the result in [1], in [2], in [3], in assay [20], in assay [5] and in [6] was inactive. Further, the result in [7], in assay [8], in assay [9], in assay [11], in [12] and in assay [17] was inactive. Further, the Potency result in assay [10], in assay [13], in assay [14], in [15] and in assay [18] was “inactive” throughout.
Turning to `O=C(/C=C/c1ccccc1)NCCO`, the result in [1], in assay [2], in assay [3], in assay [20], in assay [5] and in assay [6] was inactive. Further, the compound was called inactive in assay [7], in [8], in assay [9], in assay [11], in assay [12] and in assay [17]. For the same compound, the Potency result in assay [10], in assay [13], in assay [14], in [18] and in [19] was “inactive” in each case.
On to `CC(C)COC(=O)/C=C/c1ccccc1`, for which the compound was classed as inactive in assay [1], in [2], in assay [3], in [20], in assay [5] and in assay [6]. For the same compound, the result in assay [7], in assay [8], in assay [9], in assay [11], in [12] and in assay [17] was inactive. Also, the Potency entry in assay [10], in assay [13], in assay [15] and in assay [19] was “inactive” in each case. The Potency in [14] was 30.6 µM (active); in assay [16], 7.1 µM (active).
Turning to `CCOC(=O)C(C)(C)C`, the compound was classed as inactive in assay [1], in assay [2], in assay [3], in assay [20], in assay [5] and in assay [6]. The outcome in [7], in assay [8], in [9], in assay [12] and in [17] was inactive. In addition, the Potency result in assay [10], in assay [13], in [14], in [15] and in assay [16] was “inactive” each time.
`CC(C)CCCCCCOC(=O)C1CCCCC1C(=O)OCCCCCCC(C)C` (stereo not drawn): the outcome in assay [1], in [2], in [3], in [4], in [5] and in assay [6] was inactive. Also, the result in assay [7], in assay [8], in [9], in [11], in assay [12] and in assay [17] was inactive. Besides, the Potency result in assay [10], in assay [13], in [14], in assay [15], in assay [16] and in [18] was “inactive” each time.
